Measurements published in PubChem BioAssay AID504411 (The Scripps Research Institute Molecular Screening Center, 2011).
Screen size: about 340,000 compounds; about 200 (0.059%) were called active. Only a selection was taken, and actives are over-represented in it overall. A number with no mark means an inactive call. Rule as the data show it: active = inhibition above about 34%; inactive = the rest.

Target: Diacylglycerol lipase-beta (Homo sapiens) (UniProt Q8NCG7)
Experiment: inhibition of human DAGLB hydrolase activity – biochemical, fluorescence, HTS, primary screen (AID 504411);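 also: 0% = enzyme with vehicle and 100% = wells lacking enzyme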
Details: HEK293T DAGLB membrane lysate, EnzChek fluorogenic substrate; at 5.17 µM; stronger effect = higher value

Chain of Diacylglycerol lipase-beta (Homo sapiens) (Q8NCG7 whole entry, looked up): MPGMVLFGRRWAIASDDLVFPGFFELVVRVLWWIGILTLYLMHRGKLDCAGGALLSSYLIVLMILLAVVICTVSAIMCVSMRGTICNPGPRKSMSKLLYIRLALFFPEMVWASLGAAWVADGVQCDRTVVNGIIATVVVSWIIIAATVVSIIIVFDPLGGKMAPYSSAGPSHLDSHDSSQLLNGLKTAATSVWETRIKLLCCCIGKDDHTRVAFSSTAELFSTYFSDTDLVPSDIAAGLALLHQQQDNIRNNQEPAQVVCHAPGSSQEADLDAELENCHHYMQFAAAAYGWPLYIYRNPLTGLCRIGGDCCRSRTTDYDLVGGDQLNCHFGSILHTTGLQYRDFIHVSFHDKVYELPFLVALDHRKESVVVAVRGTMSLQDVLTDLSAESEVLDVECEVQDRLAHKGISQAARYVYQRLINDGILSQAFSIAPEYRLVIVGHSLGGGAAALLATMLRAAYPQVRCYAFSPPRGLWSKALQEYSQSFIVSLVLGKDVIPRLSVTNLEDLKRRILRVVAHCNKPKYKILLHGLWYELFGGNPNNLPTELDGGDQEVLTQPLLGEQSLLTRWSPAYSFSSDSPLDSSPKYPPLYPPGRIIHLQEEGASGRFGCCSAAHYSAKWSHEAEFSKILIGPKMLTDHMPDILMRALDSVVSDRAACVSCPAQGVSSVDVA

**Q.** `CN(C)c1ccc(NC(=O)CN2C3CCCC2CC(NC(=O)c2ccccc2)C3)cc1` (configuration not stated) was tested. Which inhibition did it give?
**A.** 0.94%

**Q.** For `COc1cccc(/C=C2\SC(=S)N(CCCC(=O)N3CCOCC3)C2=O)c1`, which inhibition is on record?
**A.** -4.26%

**Q.** With `CS(=O)(=O)N1CCCC(C(=O)Nc2ccccc2C(F)(F)F)C1` (configuration not stated) as the molecule, how does the inhibition read?
**A.** -1.81%

**Q.** For `O=C(Nc1cccc(Cl)c1)C1CCCN(c2cnccn2)C1` (configuration not stated), which inhibition is on record?
**A.** -0.35%

**Q.** With `CCCC(O)(c1ccccc1)C(c1ccccc1)c1ccccn1` (configuration not stated) as the molecule, how does the inhibition read?
**A.** -1.16%

**Q.** For `CC(OC(=O)c1cc2ccccc2o1)C(=O)Nc1ccc(N2CCOCC2)cc1` (configuration not stated), which inhibition is on record?
**A.** -1.16%

**Q.** How did the inhibition turn out when `Cc1ccc(/C=N/NC(=O)C(NC(=O)c2ccccc2)c2n[nH]c(=O)c3ccccc23)cc1` (configuration not stated) was run?
**A.** 34.8% (active)

**Q.** With `O=c1[nH]c2c(c(=O)n1-c1ccccc1)CCO2` as the molecule, how does the inhibition read?
**A.** 0.85%

**Q.** With `CCC1C=C(c2ccccc2)C=CN=C1N(CC)CC` (configuration not stated) as the molecule, how does the inhibition read?
**A.** -3.08%

**Q.** How did the inhibition turn out when `CCOC(=O)CN(C(=O)COc1nc(-c2ccccc2)cc(C)c1C#N)c1ccc(F)cc1` was run?
**A.** -4.62%

**Q.** `CN(C(=O)CN1C(=O)CCSc2ccc(S(=O)(=O)N3CCCC3)cc21)c1ccccc1` was tested. Which inhibition did it give?
**A.** 3.08%

**Q.** `CC(=O)c1nn(-c2cccc(Br)c2)cc1C(=O)c1cccc2ccccc12` was tested. Which inhibition did it give?
**A.** -10.7%

**Q.** For `O=C(N[C@@H]1C/C=C\C[C@@H](CC(=O)N(CCO)Cc2ccccc2)C(=O)N[C@H](Cc2ccccc2)COC1=O)OCC1c2ccccc2-c2ccccc21`, which inhibition is on record?
**A.** -1.54%

**Q.** Which inhibition does the source give for `O=C(c1cccs1)N1CCCC(c2nc(-c3ccc(F)cc3)no2)C1` (configuration not stated) here?
**A.** -7.27%

**Q.** How did the inhibition turn out when `CC(Sc1nncn1C)C(=O)Nc1cc(C(F)(F)F)ccc1N1CCOCC1` (configuration not stated) was run?
**A.** 0.9%

**Q.** For `CC1(C)OC(=O)C(=CNC(CO)C(=O)O)C(=O)O1` (configuration not stated), which inhibition is on record?
**A.** -0.76%

**Q.** For `O=C(COC(=O)c1ccc(O)cc1O)NC(=O)c1ccccc1`, which inhibition is on record?
**A.** 1.38%

**Q.** For `Cc1oc2cc([N+](=O)[O-])c(O)c([N+](=O)[O-])c2c1C(=O)c1ccc(Br)cc1`, which inhibition is on record?
**A.** 44% (active)

**Q.** With `COCc1ccc(CN2CCC(Oc3ccc(C(=O)NCc4ccccn4)cc3)CC2)o1` as the molecule, how does the inhibition read?
**A.** -0.42%

**Q.** `Cc1ccc2cccc(O)c2[n+]1[O-]` was tested. Which inhibition did it give?
**A.** 1.39%

**Q.** Which inhibition does the source give for `CCCCOc1ccc(NC(=O)[C@@H]2CCCN2C(=O)C2CCN(S(=O)(=O)c3ccc(C)cc3)CC2)cc1` here?
**A.** -4.14%

**Q.** With `COc1ccc(/C=C/CN2CCN(Cc3ccc(C)cc3)C(CCO)C2)cc1` (configuration not stated) as the molecule, how does the inhibition read?
**A.** -2.8%

**Q.** How did the inhibition turn out when `Cc1ccc(-c2cc(C(F)(F)F)n3ncc(C(=O)N4CCCCC4c4cccnc4)c3n2)cc1` (configuration not stated) was run?
**A.** 0.87%

**Q.** For `O=C(Nc1c2c(nn1-c1cccc(Cl)c1)CS(=O)(=O)C2)c1cccs1`, which inhibition is on record?
**A.** -3.19%

**Q.** How did the inhibition turn out when `COc1cccc(N(C(=O)CNC(=O)c2ccco2)C(C(=O)NC2CCCCC2)c2cccnc2)c1` (configuration not stated) was run?
**A.** -2.11%

**Q.** For `O=c1c2ccccc2nc2n1C(CSCc1cccc(C(F)(F)F)c1)CS2` (configuration not stated), which inhibition is on record?
**A.** -3.32%

**Q.** With `O=C(CCc1ccc(O)cc1)NN=Cc1cc(Br)ccc1O` as the molecule, how does the inhibition read?
**A.** 3.63%

**Q.** For `O=C(NCc1ccc2c(c1)OCO2)C(=O)NCC1OCCN1S(=O)(=O)c1ccc(F)cc1` (configuration not stated), which inhibition is on record?
**A.** 1.47%

**Q.** How did the inhibition turn out when `COCc1ccc(C(=O)N2CCc3c([nH]c4ccccc34)C2c2ccccn2)s1` (configuration not stated) was run?
**A.** 2.71%

**Q.** For `Cc1ccc(S(=O)(=O)/N=C2\C=C(NS(=O)(=O)c3ccc(C)cc3)C(=O)c3ccccc32)cc1`, which inhibition is on record?
**A.** 38.9% (active)

**Q.** How did the inhibition turn out when `C=CCOc1nc2c(c(=O)n(C)c(=O)n2C)n1Cc1ccc(Cl)cc1Cl` was run?
**A.** -0.75%

**Q.** With `CCOC(=O)C1=NN(c2ccc(Cl)cc2)/C(=C/C2=NCCc3cc(OC)c(OC)cc32)S1` as the molecule, how does the inhibition read?
**A.** 3.17%

**Q.** `C=CCC(NCCCO)c1cccc(OC)c1OC` (configuration not stated) was tested. Which inhibition did it give?
**A.** -0.64%

**Q.** `Cc1nc2ccc(S(=O)(=O)N(C)CC(=O)NC(C)c3ccccc3)cc2s1` (configuration not stated) was tested. Which inhibition did it give?
**A.** 1.36%

**Q.** Which inhibition does the source give for `OC(c1ccccc1)c1nccn1Cc1ccccc1` (configuration not stated) here?
**A.** 0.02%

**Q.** With `CC(=O)c1nn(-c2cccc(C(F)(F)F)c2)c(=O)[nH]c1=O` as the molecule, how does the inhibition read?
**A.** -0.12%

**Q.** Which inhibition does the source give for `O=S1(=O)CCO[C@H]2Cc3ccccc3[C@H]2N1Cc1ccccc1` here?
**A.** -1.47%

**Q.** For `CCOC(=O)C1CCN(C(=O)C2(NC(=O)Nc3cccc(F)c3)CCCCC2)CC1`, which inhibition is on record?
**A.** 1.05%

**Q.** `COc1ccc(C(=O)CN2C(=O)NC3(CCc4ccccc43)C2=O)c(OC)c1` (configuration not stated) was tested. Which inhibition did it give?
**A.** -2.52%

**Q.** For `COc1ccccc1NS(=O)(=O)c1ccc(C(=O)N2CCN(c3ccccc3O)CC2)cc1`, which inhibition is on record?
**A.** 3.47%

**Q.** For `O=C(O)CC(c1ccccc1F)N1Cc2ccccc2C1=O` (configuration not stated), which inhibition is on record?
**A.** 1.06%

**Q.** With `COc1ccc(C(=O)OCC(=O)Nc2cc(C)on2)cc1F` as the molecule, how does the inhibition read?
**A.** 1.42%

**Q.** `Cc1c(CCO)c(=O)[nH]n1C(=O)c1c(F)cccc1F` was tested. Which inhibition did it give?
**A.** -0.98%

**Q.** Which inhibition does the source give for `Nc1ccc(OCC(O)C[n+]2ccc(CCS(=O)(=O)[O-])cc2)cc1` (configuration not stated) here?
**A.** 0.26%

**Q.** With `COCc1cc(C)n(CC(=O)NCC2CCCO2)c(=O)c1C#N` (configuration not stated) as the molecule, how does the inhibition read?
**A.** 0.87%

**Q.** Which inhibition does the source give for `CC(=O)Nc1ccc(NS(=O)(=O)c2cc(C)sc2C)cc1` here?
**A.** 2.41%

**Q.** Which inhibition does the source give for `O=C(CCNC(=O)c1ccc([N+](=O)[O-])cc1)NC1CCCCC1` here?
**A.** 0.66%

**Q.** For `Cc1ccccc1OCCC(=O)Nc1c(C)n(C)n(-c2ccccc2)c1=O`, which inhibition is on record?
**A.** -2.86%

**Q.** For `COc1cc(C2C(C(=O)c3sc(C)nc3C)=C(O)C(=O)N2CCN(C)C)cc(OC)c1OC` (configuration not stated), which inhibition is on record?
**A.** 0.65%

**Q.** Which inhibition does the source give for `Cc1ccc(OCCCCN2CCCCC2)c(Br)c1` here?
**A.** 1.62%

**Q.** With `COc1ccc(NC(=O)C[C@H]2C(=O)N(CCc3ccccc3)C[C@@H]2C)cc1` as the molecule, how does the inhibition read?
**A.** -3.33%

**Q.** `COc1ccc(S(=O)(=O)Nc2ccc3cn[nH]c3c2)cc1[N+](=O)[O-]` was tested. Which inhibition did it give?
**A.** -1.73%

**Q.** For `Cc1oc2cc3oc(=O)ccc3cc2c1C`, which inhibition is on record?
**A.** -1.48%

**Q.** `CCC(Oc1ccccc1C)C(=O)Nc1ccc(S(=O)(=O)Nc2cc(C)on2)cc1` (configuration not stated) was tested. Which inhibition did it give?
**A.** 2.56%

**Q.** How did the inhibition turn out when `CCc1cccc(C)c1NS(=O)(=O)c1c(C)nc2sccn2c1=O` was run?
**A.** -0.01%

**Q.** How did the inhibition turn out when `COc1ccc(-c2cc(C(F)(F)F)nc(S(C)(=O)=O)n2)cc1OC` was run?
**A.** -5.4%

**Q.** `CN1CCC(N(C)C(=O)c2ccc(Cl)c(S(=O)(=O)Nc3ccc(Cl)cc3)c2)CC1` was tested. Which inhibition did it give?
**A.** -0.08%
